Columns and labels:
[1] = target: Sphingosine kinase 1 (Homo sapiens) (UniProt Q9NYA1); settings: at 1 µM;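 note: mean SPHK1 inhibition value reported from the GSK PKIS kinase panel screen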
[2] = target: T1, Sphingosine kinase 2 (Homo sapiens) (UniProt Q9NRA0); settings: at 0.1 µM
T1 sequence (whole entry): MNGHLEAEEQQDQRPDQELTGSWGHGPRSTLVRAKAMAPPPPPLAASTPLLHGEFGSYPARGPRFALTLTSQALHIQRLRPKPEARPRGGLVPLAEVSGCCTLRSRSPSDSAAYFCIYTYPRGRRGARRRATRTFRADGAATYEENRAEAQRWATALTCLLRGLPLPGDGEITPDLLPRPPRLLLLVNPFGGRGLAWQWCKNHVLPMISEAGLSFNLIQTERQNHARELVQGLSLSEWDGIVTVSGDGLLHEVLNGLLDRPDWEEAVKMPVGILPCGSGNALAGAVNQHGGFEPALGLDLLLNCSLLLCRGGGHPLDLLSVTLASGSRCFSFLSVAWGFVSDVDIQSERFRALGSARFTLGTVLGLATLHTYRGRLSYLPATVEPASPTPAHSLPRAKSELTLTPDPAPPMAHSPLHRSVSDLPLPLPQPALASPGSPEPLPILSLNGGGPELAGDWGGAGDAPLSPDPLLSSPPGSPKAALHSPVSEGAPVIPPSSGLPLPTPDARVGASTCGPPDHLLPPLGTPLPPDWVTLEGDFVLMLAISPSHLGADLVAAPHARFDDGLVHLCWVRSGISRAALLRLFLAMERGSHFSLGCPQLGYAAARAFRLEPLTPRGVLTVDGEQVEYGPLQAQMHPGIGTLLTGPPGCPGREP

[3] = target: T1, Sphingosine kinase 2 (Homo sapiens); settings: at 1 µM
[4] = target: Casein kinase II subunit alpha (Homo sapiens) (UniProt P68400); settings: at 0.1 µM
[5] = target: Casein kinase II subunit alpha (Homo sapiens) (UniProt P68400); settings: at 1 µM
[6] = target: T2, Inhibitor of nuclear factor kappa-B kinase subunit alpha (Homo sapiens) (UniProt O15111); settings: at 0.1 µM
T2 sequence (whole entry): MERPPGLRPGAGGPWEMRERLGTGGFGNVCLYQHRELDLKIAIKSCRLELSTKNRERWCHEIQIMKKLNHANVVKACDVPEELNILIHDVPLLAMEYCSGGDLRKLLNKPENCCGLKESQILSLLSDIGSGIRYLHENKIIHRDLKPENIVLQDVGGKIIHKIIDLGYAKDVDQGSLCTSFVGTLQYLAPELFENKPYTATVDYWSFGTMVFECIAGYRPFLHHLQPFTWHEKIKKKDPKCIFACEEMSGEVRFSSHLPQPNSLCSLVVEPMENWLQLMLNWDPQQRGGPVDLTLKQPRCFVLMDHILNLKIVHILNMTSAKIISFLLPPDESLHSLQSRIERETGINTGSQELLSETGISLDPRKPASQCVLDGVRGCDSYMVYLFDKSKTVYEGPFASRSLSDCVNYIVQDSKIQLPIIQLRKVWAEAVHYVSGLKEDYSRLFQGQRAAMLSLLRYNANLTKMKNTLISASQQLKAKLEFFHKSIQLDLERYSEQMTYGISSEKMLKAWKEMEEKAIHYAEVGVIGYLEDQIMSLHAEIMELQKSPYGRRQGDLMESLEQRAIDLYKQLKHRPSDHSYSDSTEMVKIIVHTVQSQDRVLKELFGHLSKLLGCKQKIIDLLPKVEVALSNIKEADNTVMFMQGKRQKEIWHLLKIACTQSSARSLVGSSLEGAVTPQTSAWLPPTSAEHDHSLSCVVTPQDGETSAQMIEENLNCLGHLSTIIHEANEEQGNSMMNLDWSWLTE

[7] = target: T2, Inhibitor of nuclear factor kappa-B kinase subunit alpha (Homo sapiens); settings: at 1 µM
[8] = target: T3, Inhibitor of nuclear factor kappa-B kinase subunit beta (Homo sapiens) (UniProt O14920); settings: at 0.1 µM
T3 sequence (whole entry): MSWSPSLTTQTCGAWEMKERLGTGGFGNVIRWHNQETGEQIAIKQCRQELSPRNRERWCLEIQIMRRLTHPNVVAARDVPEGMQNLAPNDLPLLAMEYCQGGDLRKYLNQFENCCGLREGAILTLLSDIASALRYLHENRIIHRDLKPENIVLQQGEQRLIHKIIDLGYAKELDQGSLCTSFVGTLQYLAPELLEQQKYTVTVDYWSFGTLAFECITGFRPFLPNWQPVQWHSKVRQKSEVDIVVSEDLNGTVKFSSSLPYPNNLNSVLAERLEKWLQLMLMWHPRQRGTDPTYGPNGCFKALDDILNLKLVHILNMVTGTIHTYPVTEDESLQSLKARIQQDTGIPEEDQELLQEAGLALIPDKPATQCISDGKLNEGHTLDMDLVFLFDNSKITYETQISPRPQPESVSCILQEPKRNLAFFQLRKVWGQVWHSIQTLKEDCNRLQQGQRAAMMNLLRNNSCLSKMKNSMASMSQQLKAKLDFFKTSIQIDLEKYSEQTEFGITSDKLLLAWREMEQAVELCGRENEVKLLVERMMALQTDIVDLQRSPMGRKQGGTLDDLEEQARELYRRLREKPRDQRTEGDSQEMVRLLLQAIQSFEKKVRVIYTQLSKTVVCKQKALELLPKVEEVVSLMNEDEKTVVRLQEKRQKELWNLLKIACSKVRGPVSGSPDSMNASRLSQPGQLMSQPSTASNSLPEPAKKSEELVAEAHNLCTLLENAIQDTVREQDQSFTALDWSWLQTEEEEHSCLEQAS

[9] = target: T3, Inhibitor of nuclear factor kappa-B kinase subunit beta (Homo sapiens); settings: at 1 µM
[10] = target: T4, Inhibitor of nuclear factor kappa-B kinase subunit epsilon (Homo sapiens) (UniProt Q14164); settings: at 0.1 µM
T4 sequence (whole entry): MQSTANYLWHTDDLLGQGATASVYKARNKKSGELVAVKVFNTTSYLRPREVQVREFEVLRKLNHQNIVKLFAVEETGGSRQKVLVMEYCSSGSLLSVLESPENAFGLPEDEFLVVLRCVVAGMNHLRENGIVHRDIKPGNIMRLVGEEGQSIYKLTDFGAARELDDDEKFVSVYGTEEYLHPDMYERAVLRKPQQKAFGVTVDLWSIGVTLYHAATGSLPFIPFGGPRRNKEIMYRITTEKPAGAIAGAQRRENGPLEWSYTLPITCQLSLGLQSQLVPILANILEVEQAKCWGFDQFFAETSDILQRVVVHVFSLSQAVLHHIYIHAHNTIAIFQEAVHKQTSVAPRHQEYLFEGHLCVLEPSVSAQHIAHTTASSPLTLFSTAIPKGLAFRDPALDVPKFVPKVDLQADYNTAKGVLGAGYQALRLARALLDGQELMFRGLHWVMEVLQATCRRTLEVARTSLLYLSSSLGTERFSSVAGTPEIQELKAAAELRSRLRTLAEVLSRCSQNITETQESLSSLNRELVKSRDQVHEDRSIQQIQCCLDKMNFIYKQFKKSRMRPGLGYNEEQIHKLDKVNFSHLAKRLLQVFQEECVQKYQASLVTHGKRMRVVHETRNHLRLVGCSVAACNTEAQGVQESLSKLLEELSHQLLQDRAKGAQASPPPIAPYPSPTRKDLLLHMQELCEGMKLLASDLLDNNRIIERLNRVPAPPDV

[11] = target: T4, Inhibitor of nuclear factor kappa-B kinase subunit epsilon (Homo sapiens); settings: at 1 µM
[12] = target: T5, Serine/threonine-protein kinase Nek1 (Homo sapiens) (UniProt Q96PY6); settings: at 0.1 µM
T5 sequence (whole entry): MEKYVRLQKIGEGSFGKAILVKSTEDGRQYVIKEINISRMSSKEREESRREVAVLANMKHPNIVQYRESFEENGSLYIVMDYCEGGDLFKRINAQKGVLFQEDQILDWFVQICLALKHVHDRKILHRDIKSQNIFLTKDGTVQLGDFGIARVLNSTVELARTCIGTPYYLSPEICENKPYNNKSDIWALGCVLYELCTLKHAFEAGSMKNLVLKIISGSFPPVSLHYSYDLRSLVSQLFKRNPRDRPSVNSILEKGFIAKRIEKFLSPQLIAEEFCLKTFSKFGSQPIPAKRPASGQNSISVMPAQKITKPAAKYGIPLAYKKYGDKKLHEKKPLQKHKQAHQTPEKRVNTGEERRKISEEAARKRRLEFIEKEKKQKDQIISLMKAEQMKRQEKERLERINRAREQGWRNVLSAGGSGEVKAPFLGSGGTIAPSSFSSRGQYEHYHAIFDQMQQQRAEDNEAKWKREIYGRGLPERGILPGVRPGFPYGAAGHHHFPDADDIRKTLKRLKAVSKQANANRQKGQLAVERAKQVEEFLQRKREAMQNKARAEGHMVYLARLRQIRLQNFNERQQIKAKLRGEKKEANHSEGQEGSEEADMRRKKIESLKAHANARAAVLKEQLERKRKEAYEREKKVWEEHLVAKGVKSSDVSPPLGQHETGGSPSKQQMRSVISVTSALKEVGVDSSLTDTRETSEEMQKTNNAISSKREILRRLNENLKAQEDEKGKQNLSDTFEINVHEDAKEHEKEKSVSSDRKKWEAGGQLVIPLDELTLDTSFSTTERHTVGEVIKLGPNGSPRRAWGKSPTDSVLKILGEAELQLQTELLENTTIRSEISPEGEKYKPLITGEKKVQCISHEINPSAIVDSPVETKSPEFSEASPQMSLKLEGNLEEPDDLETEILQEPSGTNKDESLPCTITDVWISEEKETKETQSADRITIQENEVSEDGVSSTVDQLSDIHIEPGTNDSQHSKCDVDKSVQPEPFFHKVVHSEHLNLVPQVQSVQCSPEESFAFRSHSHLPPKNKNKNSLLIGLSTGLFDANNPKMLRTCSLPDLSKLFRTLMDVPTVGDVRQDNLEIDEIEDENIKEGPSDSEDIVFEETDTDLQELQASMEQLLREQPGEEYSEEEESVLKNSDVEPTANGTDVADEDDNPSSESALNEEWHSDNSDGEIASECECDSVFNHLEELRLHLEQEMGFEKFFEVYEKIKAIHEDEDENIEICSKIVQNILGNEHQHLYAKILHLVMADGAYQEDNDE

[13] = target: T5, Serine/threonine-protein kinase Nek1 (Homo sapiens); settings: at 1 µM
[14] = target: T6, Serine/threonine-protein kinase Nek2 (Homo sapiens) (UniProt P51955); settings: at 0.1 µM
T6 sequence (whole entry): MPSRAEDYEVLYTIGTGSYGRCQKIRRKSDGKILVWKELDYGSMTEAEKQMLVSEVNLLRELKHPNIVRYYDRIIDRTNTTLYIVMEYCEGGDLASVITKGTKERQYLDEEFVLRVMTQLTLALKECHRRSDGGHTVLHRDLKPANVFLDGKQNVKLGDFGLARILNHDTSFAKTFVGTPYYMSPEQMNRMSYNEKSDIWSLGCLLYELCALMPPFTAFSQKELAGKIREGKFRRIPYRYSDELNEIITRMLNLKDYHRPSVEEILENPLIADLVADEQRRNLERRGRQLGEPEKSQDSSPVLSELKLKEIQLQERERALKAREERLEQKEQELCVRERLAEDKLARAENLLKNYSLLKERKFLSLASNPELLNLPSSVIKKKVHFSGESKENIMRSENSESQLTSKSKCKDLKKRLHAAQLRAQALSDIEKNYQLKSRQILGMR

[15] = target: T6, Serine/threonine-protein kinase Nek2 (Homo sapiens); settings: at 1 µM
[16] = target: Serine/threonine-protein kinase Nek6 (Homo sapiens) (UniProt Q9HC98); settings: at 0.1 µM
[17] = target: Serine/threonine-protein kinase Nek6 (Homo sapiens) (UniProt Q9HC98); settings: at 1 µM
[18] = target: Serine/threonine-protein kinase Nek7 (Homo sapiens) (UniProt Q8TDX7); settings: at 0.1 µM
[19] = target: Serine/threonine-protein kinase Nek7 (Homo sapiens) (UniProt Q8TDX7); settings: at 1 µM
[20] = target: T7, Serine/threonine-protein kinase Nek9 (Homo sapiens) (UniProt Q8TD19); settings: at 0.1 µM;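 note: reported value is the mean percent inhibition of NEK9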
T7 sequence (whole entry): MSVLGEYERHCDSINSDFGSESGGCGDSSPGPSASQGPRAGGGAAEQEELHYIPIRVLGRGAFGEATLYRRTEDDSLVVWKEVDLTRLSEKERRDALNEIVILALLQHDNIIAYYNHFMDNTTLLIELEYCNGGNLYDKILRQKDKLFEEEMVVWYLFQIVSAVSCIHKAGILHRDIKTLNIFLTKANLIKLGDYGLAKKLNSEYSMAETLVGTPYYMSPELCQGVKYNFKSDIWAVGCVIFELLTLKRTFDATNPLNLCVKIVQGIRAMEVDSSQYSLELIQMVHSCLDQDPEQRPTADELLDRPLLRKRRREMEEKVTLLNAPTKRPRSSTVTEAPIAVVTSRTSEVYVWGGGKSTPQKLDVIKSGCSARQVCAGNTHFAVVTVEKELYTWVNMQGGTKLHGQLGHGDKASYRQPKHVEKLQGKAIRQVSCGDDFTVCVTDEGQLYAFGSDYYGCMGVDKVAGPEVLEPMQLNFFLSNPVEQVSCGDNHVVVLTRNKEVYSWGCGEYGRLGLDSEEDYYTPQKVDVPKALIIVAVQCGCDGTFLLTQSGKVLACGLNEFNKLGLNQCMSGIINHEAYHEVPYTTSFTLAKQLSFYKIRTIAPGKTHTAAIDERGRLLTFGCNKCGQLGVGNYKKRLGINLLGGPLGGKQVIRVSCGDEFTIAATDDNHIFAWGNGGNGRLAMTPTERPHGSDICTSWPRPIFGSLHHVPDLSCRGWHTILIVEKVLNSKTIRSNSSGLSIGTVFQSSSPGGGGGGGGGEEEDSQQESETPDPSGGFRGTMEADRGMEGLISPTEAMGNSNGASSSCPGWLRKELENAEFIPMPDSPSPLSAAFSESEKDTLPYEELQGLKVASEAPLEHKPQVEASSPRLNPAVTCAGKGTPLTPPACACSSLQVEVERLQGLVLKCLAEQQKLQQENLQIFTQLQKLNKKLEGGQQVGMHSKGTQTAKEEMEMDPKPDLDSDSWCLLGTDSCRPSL

Chain of Serine/threonine-protein kinase Nek6 (Homo sapiens) (Q9HC98 whole entry): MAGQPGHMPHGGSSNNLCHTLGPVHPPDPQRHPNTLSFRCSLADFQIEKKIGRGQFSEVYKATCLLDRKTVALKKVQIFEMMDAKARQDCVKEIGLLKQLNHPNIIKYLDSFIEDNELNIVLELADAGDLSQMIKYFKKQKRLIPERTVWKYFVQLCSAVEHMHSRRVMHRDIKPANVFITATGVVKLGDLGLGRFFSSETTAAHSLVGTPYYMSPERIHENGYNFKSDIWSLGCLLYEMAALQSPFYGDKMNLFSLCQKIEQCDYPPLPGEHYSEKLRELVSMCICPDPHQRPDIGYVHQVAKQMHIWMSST
Chain of Serine/threonine-protein kinase Nek7 (Homo sapiens) (Q8TDX7 whole entry, looked up): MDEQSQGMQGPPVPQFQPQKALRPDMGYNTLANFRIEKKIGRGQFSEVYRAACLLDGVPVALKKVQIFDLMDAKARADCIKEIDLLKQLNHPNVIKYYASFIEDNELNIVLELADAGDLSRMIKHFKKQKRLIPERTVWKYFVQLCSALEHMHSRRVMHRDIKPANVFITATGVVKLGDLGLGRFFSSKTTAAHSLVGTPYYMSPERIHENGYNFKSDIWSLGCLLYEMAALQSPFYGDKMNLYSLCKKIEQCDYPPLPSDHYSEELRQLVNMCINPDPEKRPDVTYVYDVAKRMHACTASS
Chain of Casein kinase II subunit alpha (Homo sapiens) (P68400 whole entry, looked up): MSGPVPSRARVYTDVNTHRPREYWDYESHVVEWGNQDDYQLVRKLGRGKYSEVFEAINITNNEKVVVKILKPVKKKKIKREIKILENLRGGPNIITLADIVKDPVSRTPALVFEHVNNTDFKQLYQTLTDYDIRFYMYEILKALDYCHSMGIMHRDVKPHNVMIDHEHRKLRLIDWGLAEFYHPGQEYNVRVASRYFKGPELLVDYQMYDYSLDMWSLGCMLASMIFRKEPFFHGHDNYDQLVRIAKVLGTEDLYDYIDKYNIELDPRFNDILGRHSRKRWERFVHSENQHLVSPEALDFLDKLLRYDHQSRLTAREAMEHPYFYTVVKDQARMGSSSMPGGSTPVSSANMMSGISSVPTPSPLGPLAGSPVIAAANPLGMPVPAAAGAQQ
Chain of Sphingosine kinase 1 (Homo sapiens) (Q9NYA1 whole entry): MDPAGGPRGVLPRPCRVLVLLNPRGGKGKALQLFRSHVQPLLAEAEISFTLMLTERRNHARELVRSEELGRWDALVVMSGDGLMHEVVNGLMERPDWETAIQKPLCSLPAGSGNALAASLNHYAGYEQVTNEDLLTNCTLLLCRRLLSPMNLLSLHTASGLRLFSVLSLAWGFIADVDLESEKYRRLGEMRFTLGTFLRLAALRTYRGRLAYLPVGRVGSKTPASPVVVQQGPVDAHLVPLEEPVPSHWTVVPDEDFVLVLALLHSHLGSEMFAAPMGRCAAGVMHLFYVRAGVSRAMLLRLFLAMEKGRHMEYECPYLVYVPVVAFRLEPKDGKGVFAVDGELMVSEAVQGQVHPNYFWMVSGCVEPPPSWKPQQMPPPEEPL

Q: For `CCn1c(-c2nonc2N)nc2cncc(C(=O)N3CC[C@H](N)C3)c21`, which inhibition [1] is on record?
A: -5.44%

Q: What about the inhibition [2] of the same molecule?
A: 0.23%

Q: What about the inhibition [3] of the same molecule?
A: -0.8%

Q: And the inhibition [4]?
A: 3.78%

Q: And the inhibition [5]?
A: 3.7%

Q: And the inhibition [6]?
A: 14%

Q: What about the inhibition [7] of the same molecule?
A: 18.8%

Q: And the inhibition [8]?
A: 7.24%

Q: What about the inhibition [9] of the same molecule?
A: 5.79%

Q: What about the inhibition [10] of the same molecule?
A: 13.8%

Q: What about the inhibition [11] of the same molecule?
A: 36.1%

Q: And the inhibition [12]?
A: 1.89%

Q: What about the inhibition [13] of the same molecule?
A: 3.47%

Q: What about the inhibition [14] of the same molecule?
A: 5.3%

Q: And the inhibition [15]?
A: 6.1%

Q: And the inhibition [16]?
A: 0.64%

Q: What about the inhibition [17] of the same molecule?
A: 5.91%

Q: What about the inhibition [18] of the same molecule?
A: 6.16%

Q: What about the inhibition [19] of the same molecule?
A: 7.48%

Q: And the inhibition [20]?
A: 11.8%
